Assay results: PubChem BioAssay
The source made the active and inactive calls. The rule behind the calls is not given here.

What follows are molecules tested on Aerobactin synthetase IucA (Klebsiella pneumoniae, hypervirulent) (assay: IucA enzyme inhibition, biochemical, LOPAC library, absorbance readout (AID 1346212;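 note: 100% = no compound wells and 0% = no enzyme wells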)). Conditions: IucA enzyme assay, absorbance (OD) readout; stronger effect = lower value;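 tested at 8 µM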.

| Structure (SMILES) | remaining activity |
| --- | --- |
| O=C(O)Cc1ccc(O)c(O)c1 | 107% (inactive) |
| O=Nc1c(-c2c(O)[nH]c3cc(Br)ccc23)[nH]c2ccccc12 | 113% (inactive) |
| CC(C)C[C@H](NC(=O)[C@H]1O[C@@H]1C(=O)O)C(=O)NCCCCN=C(N)N | 115% (inactive) |
| Nc1nccc2c1ncn2[C@@H]1O[C@H](CO)[C@@H](O)[C@H]1O | 95.9% (inactive) |
| N=C1Sc2ccccc2C2=NCCCN12 | 118% (inactive) |
| NCCC1CCCC(CCN)N1 (stereo not given) | 115% (inactive) |
| CO/N=C(\C(=O)N[C@@H]1C(=O)N2C(C(=O)O)=C(CSc3nc(=O)c(=O)[nH]n3C)CS[C@H]12)c1csc(N)n1 | 117% (inactive) |
| Cc1cc(C)c(NC(=O)C[C@H](CC(=O)O)c2cccc3ccccc23)c(C(=O)N2CCC3(CCCC3)CC2)c1 | 103% (inactive) |
| COCCOC(=O)C1=C(C)NC(C)=C(C(=O)OC/C=C/c2ccccc2)C1c1cccc([N+](=O)[O-])c1 (stereo not given) | 99.8% (inactive) |
| O=c1[nH]c2cc(C(F)(F)F)ccc2n1-c1cc(C(F)(F)F)ccc1O | 112% (inactive) |
| CCCNC[C@H](O)COc1ccccc1C(=O)CCc1ccccc1 | 91.3% (inactive) |
| Nc1ncnc2n[nH]c(Nc3ccc(F)cc3)c12 | 101% (inactive) |
| Cn1c(=O)c2[nH]c(-c3ccccc3)nc2n(C)c1=O | 124% (inactive) |
| O=C1O/C(=C/Br)CCC1c1cccc2ccccc12 (stereo not given) | 112% (inactive) |
| CCC1(O)CC2CN(CCc3c([nH]c4ccccc34)[C@@](C(=O)OC)(c3cc4c(cc3OC)N(C)C3[C@]45CCN4CC=C[C@@](CC)([C@@H](OC(C)=O)[C@]3(O)C(=O)OC)[C@H]45)C2)C1 (stereo not given in full) | 102% (inactive) |
| C[N+](C)(CCCCCC[N+](C)(C)CCCN1C(=O)c2cccc3cccc(c23)C1=O)CCCN1C(=O)c2cccc3cccc(c23)C1=O | 100% (inactive) |
| CCN1CCC[C@H]1CNC(=O)c1c(O)c(Cl)cc(Cl)c1OC | 98.9% (inactive) |
| CN(C)c1nc(N)c(C(=O)N=C(N)N)nc1Cl | 119% (inactive) |
| O=C(O)/C=C/c1cnc[nH]1 | 101% (inactive) |
| N#Cc1cc([N+](=O)[O-])c2sc(C(N)=O)[n+]([O-])c2c1 | 106% (inactive) |

| Structure (SMILES) | remaining activity |
| --- | --- |
| COCCCC/C(=N\OCCN)c1ccc(C(F)(F)F)cc1 | 100% (inactive) |
| Cc1cccc(C2CN(C)CCc3c2cc(O)c(O)c3Cl)c1 (stereo not given) | 105% (inactive) |
| NC/C=C\C(=O)O | 124% (inactive) |
| CC(C)(C)c1ccc(/C=C/C(=O)Nc2ccc3c(c2)OCCO3)cc1 | 107% (inactive) |
| CC1=C(CC(=O)O)c2cc(F)ccc2/C1=C\c1ccc(S(C)(=O)=O)cc1 | 93.6% (inactive) |
| COc1cc(CNC(=O)CCCCCCC(C)C)ccc1O | 96.1% (inactive) |
| O=C(O)CN(CCN(CC(=O)O)CC(=O)O)CCN(CC(=O)O)CC(=O)O | 90.9% (inactive) |
| O=C(O)CCC(C(=O)O)N1C(=O)c2ccccc2C1=O (stereo not given) | 121% (inactive) |
| COc1cc(NS(C)(=O)=O)ccc1Nc1c2ccccc2nc2ccccc12 | 108% (inactive) |
| O=c1oc(Cl)c(Cl)c2ccccc12 | 92.9% (inactive) |
| CCCCCCCC/C=C\CCCCCCCC(=O)NCCO | 98.7% (inactive) |
| C/C=C1\C(=O)C[C@H]2[C@@H]3CCC4=CC(=O)CC[C@]4(C)[C@H]3CC[C@]12C | 101% (inactive) |
| NCCCNCCCCNCCCN | 108% (inactive) |
| O=S(=O)(c1cccc2cnccc12)N1CCNCC1 | 121% (inactive) |
| Cc1ccc(OC[C@H](O)[C@H](C)NC(C)C)c2c1CCC2 | 101% (inactive) |
| N#C/C(=C\c1ccc(O)c(O)c1)C(=O)c1ccc(O)c(O)c1 | 79.7% (inactive) |
| CC(=O)N1CCN(c2ccc(OC[C@H]3CO[C@](Cn4ccnc4)(c4ccc(Cl)cc4Cl)O3)cc2)CC1 | 121% (inactive) |
| CNC(=O)[C@H]1O[C@@H](n2cnc3c(NCc4cccc(I)c4)nc(Cl)nc32)[C@H](O)[C@@H]1O | 103% (inactive) |
| N[C@@H](Cc1c[nH]c2ccccc12)C(=O)O | 91.3% (inactive) |
| OC1(c2ccc(Cl)cc2)CCN(Cc2c[nH]c3ccccc23)CC1 | 112% (inactive) |
